# Source: PubChem
# Only some compounds are listed: those with a hit (about 2.8% of all), similar ones and a draw of the others.
# Pol eta inh-1: DNA polymerase eta (human) inhibition. Q9Y253. recombinant Pol eta, fluorescent DNA replication assay. Potency, µM (top dose mostly 114 µM), usual class: inhibitors. hit rate 1.2% among 390,000. AID 588591
#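 Fluorescent replication assay: 50 nM final substrate added after a 15 min room-temperature compound preincubation with 10 nM enzyme. Signal taken at 0 min and again at 10 min.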
# POLI inh: inhibitors of human DNA polymerase iota; Q9UNA4; Pol iota fluorescent replication assay, 10 min; Potency, µM (highest dose often 115 µM), hits mostly inhibitors; hit rate 1% among 390,000; AID 588590
# Target sequence (Q9UNA4 whole entry, looked up): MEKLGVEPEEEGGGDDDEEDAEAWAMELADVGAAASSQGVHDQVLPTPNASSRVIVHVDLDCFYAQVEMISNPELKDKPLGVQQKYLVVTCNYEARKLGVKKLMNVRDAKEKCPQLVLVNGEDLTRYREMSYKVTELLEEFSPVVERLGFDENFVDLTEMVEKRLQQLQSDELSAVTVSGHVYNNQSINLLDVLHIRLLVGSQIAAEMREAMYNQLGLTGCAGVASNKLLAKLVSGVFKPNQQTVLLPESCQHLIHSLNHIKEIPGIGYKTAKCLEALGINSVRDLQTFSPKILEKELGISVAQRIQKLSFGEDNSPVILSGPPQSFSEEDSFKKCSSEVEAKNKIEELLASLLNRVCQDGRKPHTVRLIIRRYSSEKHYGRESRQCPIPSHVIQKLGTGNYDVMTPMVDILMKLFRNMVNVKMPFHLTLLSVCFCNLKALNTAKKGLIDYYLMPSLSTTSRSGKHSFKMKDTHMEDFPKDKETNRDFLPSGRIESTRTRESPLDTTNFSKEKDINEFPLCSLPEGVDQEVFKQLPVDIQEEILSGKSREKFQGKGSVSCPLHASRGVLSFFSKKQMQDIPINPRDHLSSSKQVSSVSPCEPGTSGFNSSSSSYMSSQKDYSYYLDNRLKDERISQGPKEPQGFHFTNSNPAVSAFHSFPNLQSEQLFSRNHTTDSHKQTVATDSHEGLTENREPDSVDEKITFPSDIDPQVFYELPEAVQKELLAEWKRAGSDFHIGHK
#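 Fluorescent replication assay read twice, at 0 min and 10 min after adding 50 nM (final) substrate. Enzyme (10 nM) and compounds were first incubated 15 min at room temperature; enzyme-free buffer wells were negative controls.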
# Pol kappa inh-1: DNA polymerase kappa (human) inhibition. Q9UBT6. purified Pol kappa, fluorescent DNA synthesis assay, 10 min. Potency, µM (series often up to 107 µM), actives largely listed as inhibitors. hit rate 0.53% among 400,000. AID 588579
#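 10 nM Pol kappa preincubated 15 min at room temperature with compounds, then reaction started with substrate at 50 nM final. Fluorescence read kinetically at 0 and 10 min; buffer-only wells served as negative control.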
# PI5P4Ka inh: PI5P4K alpha (human) kinase inhibition. P48426. PI5P4Kalpha enzyme, ADP-Glo luminescence, 60 min; hits give low values. max response, %. hit rate 1.2% among 330,000. AID 652105; active = max response of -50% or lower; inconclusive = between -30% and -50%; inactive = -30% or higher; also: value at the top dose of about 77 µM
#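 Quantitative HTS of the MLSMR library against PI5P4Kalpha with substrate. ATP added last at 5 microM final; room temperature, 60 minutes. Remaining ATP depleted, ADP converted and read as luminescence.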
# Pol beta inh: DNA polymerase beta (human) inhibition. Pol beta primer extension/strand displacement, fluorescence kinetic. Potency, µM (titrated, usually from 114 µM), most hits filed as inhibitors. hit rate 1.3% among 340,000
#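 Human Pol beta at 10 nM; strand-displacement substrate 50 nM final. Compound exposure 15 min at room temperature before start, reaction 10 min at room temperature.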
# PI4K2A block: inhibitors of human PI4K2A | activity change, negative = inhibition, % at 76.9 µM | purified PI4K2A, ADP-Glo luminescence, 1 h; hits give low values | Q9BTU6 | hit rate 0.13% among 420,000; in the data active = activity change below about -50%; inconclusive = mostly about -30% to -49%
#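 PI4K2A activity was measured by ADP-Glo luminescence: enzyme (4 ug/mL stock) and phosphatidylinositol (1.2 mM stock) in Tris pH 7.5/MgCl2/EGTA/Triton X-100 buffer were reacted with ATP (300 microM stock) for one hour at ambient temperature.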
# PGK validate: blocks T. brucei phosphoglycerate kinase; Potency, µM (doses to about 57.5 µM), usual class: inhibitors; hit rate 79% among 500; TbPGK coupled GAPDH assay, Kinase-Glo luminescence; shares compounds with Pol kappa inh-1; AID 686980; also: nearly all actives have a fitted effect of over 65% in size
# Pol iota confirm: Inhibitors of human DNA polymerase iota, confirmation; shares compounds with Pol kappa inh-1; Pol iota primer extension, TAMRA/BHQ fluorescence; Potency, µM, hits mostly inhibitors; hit rate 77% among 1,500; AID 720496
# GALK confirm: galactokinase (human) inhibition, confirmation; shares compounds with Pol eta inh-1; purified GALK, Kinase-Glo ATP depletion luminescence; Potency, µM (titrated, usually from 115 µM), hits mostly inhibitors; hit rate 70% among 150; AID 2015
# Redox cycling: generates H2O2 by redox cycling, flagging GALK artifacts; Potency, µM (titrated, usually from 115 µM), usual class: inhibitors; shares compounds with Pol eta inh-1; hit rate 40% among 150; Phenol red-HRP H2O2 redox cycling, absorbance 600 nm; AID 2035
# HEK293 tox: reduces HEK-293 cell viability in GALK counter-screen | shares compounds with Pol eta inh-1 | HEK-293 viability, ATP luminescence (CellTiter-Glo), 24/48 h | Potency, µM (titrated, usually from 46.1 µM), actives largely listed as inhibitors | hit rate 10% among 170 | AID 2547
# Pol kappa inh-2: confirmation of human DNA polymerase kappa inhibitors; purified Pol-kappa, fluorescent strand-displacement substrate; shares compounds with Pol eta inh-1; hit rate 76% among 920; Potency, µM, actives largely listed as inhibitors
# Pol eta inh-2: Pol eta (human) inhibition, cherry-pick confirmation; shares compounds with Pol eta inh-1; Pol eta primer extension, TAMRA/BHQ fluorescence, 10 min; Potency, µM, actives largely listed as inhibitors; hit rate 64% among 2,600; AID 720502
# Numbers stand for hits; i = inactive; ? = inconclusive; nt = not tested or not shown; [ ] = another dose, or the depositor's remark. Unless noted, calls follow the shape of the dose curve; as a rule, active = well fitted curve in the direction sought with a large enough effect; inconclusive = small, poorly fitted or top-dose-only effect, or another doubt; inactive = no such curve, though single readings can be large; an effect the other way counts as inactive or inconclusive.
SMILES,Pol eta inh-1,POLI inh,Pol kappa inh-1,PI5P4Ka inh,Pol beta inh,PI4K2A block,Pol iota confirm,Pol eta inh-2,others
CC(=C\C(=O)O)/C(=C/c1ccc(C)o1)C(=O)O,7.9µM,?,?,i,20µM,i,34,21,
CC(C)(C)NC(=O)C1c2ccccc2OCC(=O)N1Cc1ccccn1 (stereo not drawn),nt,nt,nt,i,nt,i,nt,nt,
O=C(CCN1C(=O)/C(=C/c2ccco2)SC1=S)Nc1ccc(O)cc1C(=O)O,5.6µM,4.5µM,?,-63,22µM,i,47,30,Pol kappa inh-2=13
Cc1cc(C)cc(-n2c(SCC(=O)N3CCC(C)CC3)nc3c([nH]c4ccccc43)c2=O)c1,i,i,i,nt,i,i,nt,nt,
CN(C)S(=O)(=O)c1cccc(NC(=S)N/N=C/c2ccc(O)c(O)c2O)c1,?,?,?,-97,i,i,13,19,
CC1=C(C(=O)N2CCCCCC2)CC(CC(=O)NCCc2ccccn2)C(=O)N1Cc1ccc(C(C)(C)C)cc1 (stereo not drawn),nt,nt,nt,i,nt,i,nt,nt,
CC(OC(=O)/C(C#N)=C/c1ccc(N(C)C)cc1)C(=O)N(C)c1ccccc1 (stereo not drawn),79µM,50µM,79µM,i,nt,i,24,34,
Cn1c(N)c(C(=O)COC(=O)c2cc(-c3ccco3)nc3ccccc23)c(=O)n(C)c1=O,7.9µM,7.1µM,?,-77,16µM,?,24,19,
CC(C)(C)C(=O)OCCNc1nc(-c2cccs2)nc2ccccc12,nt,i,i,nt,nt,nt,nt,nt,
COC/C=C/C1=CC2=CC(=O)C(C)(OC(=O)c3cnc4ccccc4n3)C(=O)C2=CN1C1CC1 (stereo not drawn),?,?,i,i,nt,i,nt,nt,
COc1cc(C(C)C)c2c(c1)S(=O)(=O)N(COc1cc(=O)n3cccc(OCCN4CCCCC4)c3n1)C2=O,nt,nt,i,nt,nt,nt,nt,nt,
CCn1c(SCC(=O)N/N=C/C(C)=C/c2ccco2)nnc1-c1ccccc1,89µM,?,?,nt,?,i,60,?,
O=C1/C(=C/c2ccco2)SC(=S)N1CC1CCCO1 (stereo not drawn),50µM,22µM,89µM,?,13µM,i,?,67,Pol kappa inh-2=42
CC(C)(N[C@@H](Cc1c[nH]c2ccccc12)C(=O)NCCCc1ccccc1)C(=O)NCc1ccccc1,nt,nt,nt,nt,nt,i,nt,nt,
COc1ccc(OC)c(/C=C2\C=Cc3ccccc32)c1,nt,i,i,nt,nt,nt,nt,nt,
COc1cc(/C=C2\SC(=O)N(CC(=O)Nc3cccc(C)c3)C2=O)cc([N+](=O)[O-])c1O,22µM,?,i,-92,i,i,75,48,PGK validate=?
Cn1c(SCc2ccc(Cl)cc2)nnc1-c1ccc(NC(=O)CCc2ccccc2)cc1,nt,i,i,nt,nt,nt,nt,nt,
CC1COCC(C)N1C1=C(Cl)C(=O)c2ccccc2C1=O (stereo not drawn),i,8.9µM,i,-70,nt,i,42,27,
Cc1ccc(C(=O)Nc2cccc(C(F)(F)F)c2)cc1NC(=O)c1c[nH]c2cc(C(F)(F)F)ccc2c1=O,i,i,i,i,nt,i,nt,nt,
O=C(CSc1nnc(SCc2ccccc2)s1)N/N=C/C=C/c1ccco1,2.8µM,14µM,25µM,-96,10µM,i,15,19,Pol kappa inh-2=15
O=C(Nc1ccccc1F)c1cc(-c2ccco2)nc2ccccc12,79µM,?,i,?,nt,i,?,85,
CC(C)=CCC1=C(OCC(=O)O)C(=O)c2ccccc2C1=O,22µM,?,i,i,?,?,38,27,GALK confirm=38µM;Redox cycling=12µM;HEK293 tox=i
CCCCCCCCCC(=O)O,i,i,i,i,nt,i,nt,nt,
O=C(O)/C(=C\c1ccc(Cl)c([N+](=O)[O-])c1)c1ccc(S(=O)(=O)N2CCCC2)s1,22µM,40µM,?,i,nt,i,?,?,Pol kappa inh-2=?
CN(Cc1ccccc1)S(=O)(=O)c1ccc2[nH]c(=O)oc2c1,i,i,i,i,i,i,nt,nt,
SMILES,Pol eta inh-1,POLI inh,Pol kappa inh-1,PI5P4Ka inh,Pol beta inh,PI4K2A block,Pol iota confirm,Pol eta inh-2,others
COc1cc2cncnc2cc1OCCCCC(N)=O,nt,i,i,nt,nt,nt,nt,nt,
CC(C)NC(=S)N/N=C/c1ccccc1[N+](=O)[O-],i,i,i,i,i,i,nt,nt,
C#CCOCCOCCOCCNc1nc(N2CCN(C(=O)[C@H](CCC(=O)O)n3cc(C(N)Cc4ccc(O)cc4)nn3)CC2)nc(N2CCN(C(=O)[C@H](Cc3cc4ccccc4[nH]3)n3cc(C(N)CC(C)C)nn3)CC2)n1 (stereo partly drawn),nt,nt,nt,nt,i,nt,nt,nt,
C=CCN1C(=O)/C(=C/c2ccc(OC(C)=O)c(OCC)c2[N+](=O)[O-])SC1=S,20µM,i,?,?,?,i,75,67,GALK confirm=?;Redox cycling=42µM;HEK293 tox=?
O=C(CCN1C(=O)/C(=C/c2ccco2)SC1=S)Nc1ccc(C(=O)O)c(O)c1,4.5µM,4µM,20µM,-63,?,i,30,?,Pol kappa inh-2=17
Cc1ccc(CNC(=O)CCS(=O)(=O)c2ccc(Br)cc2)cc1,10µM,16µM,22µM,i,7.9µM,i,38,27,PGK validate=6.5µM
CC(C)CC(CSc1ccc(Br)cc1)N1CCN(CC(C)C)CCC1=O (stereo not drawn),nt,i,i,nt,nt,nt,nt,nt,
Cc1ccccc1OCc1cc(=O)n2c(-c3ccccc3)csc2n1,i,i,i,nt,i,i,nt,nt,
CC(C1SC(=S)NC1=O)C1SC(=S)NC1=O (stereo not drawn),5µM,nt,nt,-78,nt,i,42,9.5,Pol kappa inh-2=17
CCCCN(C(=O)c1cc2c(s1)CCC2)c1c(N)n(CCC)c(=O)[nH]c1=O,13µM,20µM,?,?,nt,i,60,76,Pol kappa inh-2=?
